From PubChem
In the library only some 3.8% were active in any assay of this set; here they are far more common.
aDG glyco act: alpha-DG glycosylation activation; AID 624168; actives 0.22% (n = 360,000); Pro5-aDG cells, alpha-DG glycosylation AlphaScreen (IIH6); 0% Pro5, 100% B10-LARGE cell signal; activation, % at 10 µM;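 active means activation of at least 8% versus controls, or a plate z-score of at least 8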;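 further: Pro5 are CHO cells carrying HIG-tagged alpha-DG that lacks glycosylation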
CR mimetic SO: yeast age-related superoxide inhibition as caloric restriction mimetic; actives 0.18% (n = 330,000); superoxide response (% of plate mean), % at 10 µM; S. cerevisiae aged cells, superoxide DHE fluorescence; active compounds read low; AID 2690;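 active means superoxide response under a set limit, about three screen SD below normal, cut at about 65% in these data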;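 further: yeast aged for seven days with compound at 30 °C before DHE staining; 100% = average MFI of all compound-treated wells on the plate with controls excluded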
Cardio protect: protects H9c2 cardiomyocytes from peroxide injury. H2O2 injury protection, ATPLite, 2 h. actives 0.63% (n = 360,000). protection from H2O2 cell death, % at 20 µM;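 active means compounds giving at least 50% protection of heart cells from peroxide-induced death in the single-dose screen, raw or plate-pattern-corrected value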;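 further: 0% = DMSO wells with peroxide and 100% = DMSO wells without peroxide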
FAS-TE inh: blocks the thioesterase domain of human fatty acid synthase. P49327. recombinant FAS-TE, OMFH fluorogenic substrate, fluorescence endpoint. inhibition, % at 15 µM. actives 0.67% (n = 360,000). AID 602261;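 active means compounds whose normalised, plate-corrected inhibition of enzyme fluorescence in the single-dose primary screen is 50% or more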;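 further: 0% = DMSO with enzyme and 100% = substrate without enzyme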
Mot1-301 SUMO: inhibitors of SUMOylation pathway: yeast Mot1-301 growth rescue | S. cerevisiae Mot1-301 growth rescue, ATP luminescence, 38.5C; percent above DMSO median, 100 means doubled | growth rescue, % at 18.8 µM | actives 1% (n = 320,000);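 active means every valid replicate shows activation above 250% relative to neutral control wells; inactive means the rest, any valid replicate at or below 250%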;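 further: OY570 slx delta 5 strain wells were the positive control but not used for scaling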
MPTP block: permeability transition pore inhibition; isolated mouse mitochondria, Ca2+ swelling absorbance, 30 min; inhibition, % at 10 µM; actives 1.4% (n = 360,000); AID 602449;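 active means inhibition of 50% or more, scaled per plate between neutral and stimulator controls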;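 further: 0% = DMSO wells given calcium and 100% = 1 mM EGTA wells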
FAS-TE inh conf: confirmation of human fatty acid synthase thioesterase inhibitors | recombinant FAS-TE, OMFH fluorogenic substrate, fluorescence | shares compounds with FAS-TE inh | actives 45% (n = 2,300) | inhibition, % at 15 µM;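 active means compounds inhibiting the enzyme by at least 50% at 15 µM in any one of the replicates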;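 further: 0% = enzyme with DMSO only and 100% = wells lacking enzyme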
An asterisk follows results filed as active; . = not tested or not shown.

SMILES	aDG glyco act	CR mimetic SO	Cardio protect	FAS-TE inh	Mot1-301 SUMO	MPTP block	FAS-TE inh conf
O=C(O)CCc1nc2ccccc2c(=O)[nH]1	0	109	0	-6	-5	0	.
O=C(Nc1nc(-c2ccccc2)cs1)c1ccc2c(=O)n3c(nc2c1)CCCCC3	0	118	49	62*	-7	12	15
COc1ccc(S(=O)(=O)N(C)C[C@@H]2OCCCC[C@@H](C)Oc3ccc(NS(=O)(=O)c4cccs4)cc3C(=O)N([C@H](C)CO)C[C@@H]2C)cc1	0	.	-2	67*	.	1	15
CCOC(=O)c1cc2c(=Cc3ccc(N(C)C)cc3)c3ccccc3n2[n+]1C	0	.	-20	62*	.	32	61*
COCCNC(=O)C1(C)CCCN(Cc2csc3ccccc23)C1 (stereo not given)	0	.	-1	-10	.	0	.
COc1ccc(C(=O)N2CCCC(N3CCN(c4ccccc4F)CC3)C2)c(OC)n1 (stereo not given)	0	108	-1	-7	-5	-2	.
O=C(OCc1ccc([N+](=O)[O-])cc1)C1CCN(S(=O)(=O)c2ccccc2)CC1	0	112	3	60*	5	0	60*
CC1CCN(C(=O)c2ncn3c2c(=O)[nH]c2ccc(Br)cc23)CC1	0	.	14	-7	.	0	.
COc1ccc(CC(=O)n2[nH]c(=O)c3ccccc3c2=O)cc1OC	0	104	-1	-9	1	4	.
O=C(CC1C[C@H](C(=O)N2CCOCC2)[C@@]2(CCC3CCCC3)c3[nH]c4ccccc4c3CCN2C1=O)NCc1cccc(C(F)(F)F)c1 (stereo not given in full)	0	.	-40	61*	.	-1	34*
CCn1c(CN2CCN(C(c3ccccc3)c3ccccc3)CC2)nc2c1c(=O)n(C)c(=O)n2C	0	98	4	14	0	0	.
CCOC(=O)C1=CC[C@H]2c3c(c4ccccc4n3C)C(=O)C1N2C(=O)OC(C)(C)C	0	106	-1	63*	27	-2	46*
Cc1[nH]n(-c2ccccc2)c(=O)c1C(c1ccccc1[N+](=O)[O-])C(C#N)C#N (stereo not given)	0	94	-3	-4	-7	3	.
O=S(=O)(c1ccc(NC(=S)Nc2ccccc2)cc1)N1CCOCC1	0	92	0	-5	-2	6	.
COc1ccc(NCc2nc3ccccc3n2CCOc2ccccc2)cc1	0	106	5	4	48	1	.
O=C(CSc1ccc([N+](=O)[O-])cn1)Nc1cc(C(F)(F)F)ccc1N1CCOCC1	1	98	-6	56*	-6	0	15
Cc1ccc2c(c1)N(CC(=O)N1CCCCC1)C(=O)C(C)O2 (stereo not given)	0	104	4	-3	0	-1	.
Cc1c(C(=O)Nc2ccc(Cl)cc2)c2ccccn2c1C(=O)c1ccc([N+](=O)[O-])cc1	0	100	-4	71*	-10	15	14
COC(=O)C1=C(C)NC(=O)NC1c1ccc(OC)c(OC)c1 (stereo not given)	0	.	0	-8	.	0	.
COc1cccc(NC(=O)CN2C(=O)COc3ccc(S(=O)(=O)N4CCC(C)CC4)cc32)c1	0	140	0	61*	26	0	66*
Cc1ccc(S(=O)(=O)Nc2ccc3cn[nH]c3c2)c(C)c1	0	104	-15	0	4	0	.
COc1cccc(NC(=O)NNC(=O)CCc2ccc(O)c(O)c2)c1	0	98	-2	-7	-4	-1	.
COc1ccc(N=C2C(=Nc3ccc(OC)cc3)N(c3ccc(N(C)C)cc3)C(=S)N2c2ccc(OC)cc2)cc1	-1	111	0	80*	3	3	25
c1ccc(OCCn2c(-c3ccco3)nc3ccccc32)cc1	1	95	-6	8	35	1	.
Cc1ccc(NC(=O)C2(c3ccc([N+](=O)[O-])cc3)CCCC2)cc1	0	96	-6	60*	17	23	51*
SMILES	aDG glyco act	CR mimetic SO	Cardio protect	FAS-TE inh	Mot1-301 SUMO	MPTP block	FAS-TE inh conf
CC(C)S(=O)(=O)c1csc(C(=O)NNC(=O)Nc2ccccc2)c1Cl	0	102	-1	-3	-1	2	.
COCCCn1c(=NC(=O)c2ccccc2)c(C#N)cc2c(=O)n3cccc(C)c3nc21	0	104	36	51*	-15	0	46
COc1ccc2[nH]c3c(c2c1)CCN1C(=O)C(CC(=O)NCc2ccco2)C[C@H](C(=O)N2CCOCC2)[C@@]31CCC1CCCC1 (stereo not given in full)	0	99	-7	65*	.	0	76*
COC(=O)c1cc(NC(=O)COC(=O)CCc2nc3ccccc3c(=O)[nH]2)cc(C(=O)OC)c1	0	78	13	-13	10	0	.
Cc1ccc(C)c(OCCC(=O)NNC(=O)c2cc(C)oc2C)c1	0	90	11	-6	9	-1	.
CC1CC(C)CN(C(=O)COC(=O)c2cc([N+](=O)[O-])ccc2N2CCOCC2)C1 (stereo not given)	0	105	4	83*	31	-1	81*
COc1ccc(C2=NN(C(=O)c3ccccc3)C(c3cccc([N+](=O)[O-])c3)C2)cc1 (stereo not given)	0	99	-8	75*	-13	2	13
CCCCc1nc2cc(C(=O)N(C)C3CCOCC3)ccc2o1	0	88	-5	1	19	1	.
NC(=O)[C@@H]1CC2(CC(c3cccc(NC(=O)CC(c4ccccc4)c4ccccc4)c3)=NO2)CN1C(=O)COc1ccc(Cl)cc1 (stereo not given in full)	0	105	0	60*	134	-1	17
CCc1cc(CNC(=O)C2CCC(=O)N(Cc3ccccc3F)C2)on1 (stereo not given)	0	.	4	0	.	0	.
Cc1ccc(/C(O)=C/C(=O)C(=O)NC23CC4CC(CC(C4)C2)C3)cc1	0	85	22	15	-9	-3	.
O=C(NCc1ccc2c(c1)OCO2)c1ccc(C2SCC(=O)N2Cc2ccco2)cc1 (stereo not given)	0	105	-4	59*	-3	2	50*
CCCOc1ccc(N2C(=O)CC(N3CCOCC3)C2=O)cc1 (stereo not given)	0	106	-1	-5	376	-2	.
